These results are taken from PubChem BioAssay.

A short description of experiment [1]: small molecules captured by biotinylated probe aFSTL3 – biochemical, small-molecule microarray, fluorescence 635/667, stem cell growth factor project, primary screen (AID 1064).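 Further: measures binding of the biotinylated anti-FSTL3 antibody to printed compounds.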 Conditions: higher = more signal.
A short description of experiment [2]: binders from COS7 lysate, DM2A8 probe, primary screen, torsin A project, cell lysate, small-molecule microarray, fluorescence 635/667 (AID 1065). The settings on record: higher = more signal, COS7 lysate expressing mutant human TOR1A.
Experiment [3] in a line: small molecules captured by biotinylated probe aFGF2 – biochemical, small-molecule microarray, fluorescence 635/667, stem cell growth factor project, primary screen (AID 1067).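 Further: measures binding of biotinylated aFGF2 protein to printed compounds on slides; z-score merges feature fluorescence and signal-to-noise across triplicate slides.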 The settings on record: higher = more signal.
Experiment [4] can be described thus: small molecules captured by biotinylated probe aFGF10 – biochemical, small-molecule microarray, fluorescence 635/667, stem cell growth factor project, primary screen (AID 1071).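 Further: score merges 667 nm spot intensity and signal to noise from triplicate slides.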 Conditions: higher = more signal.
Experiment [5] has as its target Neurogenic locus notch homolog protein 2 (Homo sapiens) (UniProt Q04721). As to the kind of experiment: small molecules binding Notch2 protein – biochemical, small-molecule microarray, 635 nm fluorescence, stem cell growth factors, primary screen (AID 1073). Conditions: higher = more signal.
The target of experiment [6] is Pro-neuregulin-1, membrane-bound isoform (Homo sapiens) (UniProt Q02297). As to the kind of experiment: small molecules binding neuregulin-1 protein – biochemical, small-molecule microarray, fluorescence 635/667, psychiatric disease protein project, primary screen (AID 1075).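 Further: score combines 667 nm spot fluorescence with signal to noise.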 The settings on record: NRG1 binding, 635 nm fluorescence, higher = more signal.
For experiment [7], the system named is Neuregulin-1 EGF-like domain. The experiment is described as follows: small molecules binding NRG1 EGF domain – biochemical, small-molecule microarray, 635 nm fluorescence, primary screen (AID 1081).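 Further: binding of the protein to compounds printed on small-molecule microarray slides.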 Conditions: higher = more signal.
A short description of experiment [8]: FRG1 expression reporter modulators in myotubes – cell-based, C2C12 myotubes, firefly/Renilla luciferase, luminescence, FRG1 inhibition for FSHD, primary screen (AID 1084). Conditions: FRG1 promoter luciferase, higher = more signal, called active from +8 up or from −8 down.
The nature of experiment [9]: small molecules captured by biotinylated probe aFST – biochemical, small-molecule microarray, fluorescence 635/667, stem cell growth factor project, primary screen (AID 1086).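 Further: score merges 667 nm fluorescence with signal-to-noise of each printed compound spot.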 Conditions: higher = more signal.
A short description of experiment [10]: binders of probe aHhip on microarray, primary screen, stem cell growth factor project, biochemical, small-molecule microarray, fluorescence 635/667 (AID 1087).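 Further: score merges spot fluorescence at 667nm with spot signal to noise ratio.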 The settings on record: higher = more signal.
The subject of experiment [11] is PRMT1 (protein arginine N-methyltransferase 1). As to the kind of experiment: small molecules binding arginine methyltransferase PRMT1 – biochemical, small-molecule microarray, 635 nm fluorescence, primary screen (AID 1088).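 Further: binding of Prmt1 protein to compounds spotted on small-molecule microarray slides.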 Conditions: higher = more signal.
Experiment [12] can be described thus: growth effects on S. cerevisiae YJM789 – YJM789 clinical isolate, OD600, 24 h, basal, primary screen (AID 1089).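 Further: growth of clinical yeast isolate S. cerevisiae YJM 789 seeded 1000 cells per well; test concentration not given here.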 Conditions: higher = more signal, called active from +8 up or from −8 down.
Experiment [13] in a line: S. pombe growth modifiers, basal conditions – strain 972, OD600, 24 h, no modulator, primary screen (AID 1090).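 Further: basal condition with compound alone and no growth modifier present; test concentration not given here.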 Conditions: S. pombe 972 growth, higher = more signal, called active from +8 up or from −8 down.
Experiment [14] is described as follows: budding yeast growth modifiers under rapamycin – strain BY4716, OD600, 96 h, primary screen (AID 1091). Further: test concentration not given here. The settings on record: S. cerevisiae BY4716 + rapamycin, higher = more signal, called active from +8 up or from −8 down.
Experiment [15] concerns the target Torsin-1A-interacting protein 2 (Homo sapiens) (UniProt Q8NFQ8). As to the kind of experiment: small molecules binding lysate-expressed LULL1 – cell lysate, human LULL1 lysate, 635/667 nm fluorescence, primary screen (AID 1092).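 Further: probe is lysate of COS7 cells overexpressing human LULL1; score merges per-feature 667 nm fluorescence with signal-to-noise.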 Conditions: small-molecule microarray, hLULL1 lysate binding, 635 nm fluorescence; higher = more signal.
Experiment [16] in a line: optical density change of DRC41 E. coli – strain DRC41, OD650, 24 h, E. coli filamentation project, primary screen (AID 1093).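 Further: MC1000 strain lacking acrAB efflux and sulA so SOS filamentation is blocked; test concentration not given here.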 The settings on record: E. coli DRC41 growth, higher = more signal, called active from +8 up or from −8 down.
A short description of experiment [17]: probe aLefty2 binding to arrayed compounds – biochemical, biotinylated probe, 635/667 nm fluorescence, primary screen (AID 1094).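 Further: score merges spot fluorescence near 667 nm with spot signal-to-noise ratio.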 Conditions: small-molecule microarray, higher = more signal.
Experiment [18] has as its system Noggin (protein binding on small-molecule microarray). As to the kind of experiment: small molecules binding Noggin protein – biochemical, 635/667 nm fluorescence, primary screen (AID 1095).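 Further: score merges 667 nm feature fluorescence with signal to noise over triplicate slides.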 Conditions: 635 nm fluorescence, higher = more signal.
Experiment [19] addresses Neurogenic locus notch homolog protein 3 (Homo sapiens) (UniProt Q9UM47). As to the kind of experiment: small molecules binding NOTCH3 protein – biochemical, 635/667 nm fluorescence, primary screen (AID 1096). Conditions: small-molecule microarray, 635 nm fluorescence, higher = more signal.
A short description of experiment [20]: probe aEGFR binding to arrayed compounds – biochemical, biotinylated probe, 635/667 nm fluorescence, primary screen (AID 1097).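 Further: probe is a biotinylated anti-EGFR antibody binding compounds printed on slides; score combines fluorescence near 667 nm and signal to noise of each spot.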 Conditions: small-molecule microarray, higher = more signal.

Activity calls are given as the source filed them.

Neurogenic locus notch homolog protein 2 (Homo sapiens), sequence (Q04721 whole entry, looked up, canonical isoform): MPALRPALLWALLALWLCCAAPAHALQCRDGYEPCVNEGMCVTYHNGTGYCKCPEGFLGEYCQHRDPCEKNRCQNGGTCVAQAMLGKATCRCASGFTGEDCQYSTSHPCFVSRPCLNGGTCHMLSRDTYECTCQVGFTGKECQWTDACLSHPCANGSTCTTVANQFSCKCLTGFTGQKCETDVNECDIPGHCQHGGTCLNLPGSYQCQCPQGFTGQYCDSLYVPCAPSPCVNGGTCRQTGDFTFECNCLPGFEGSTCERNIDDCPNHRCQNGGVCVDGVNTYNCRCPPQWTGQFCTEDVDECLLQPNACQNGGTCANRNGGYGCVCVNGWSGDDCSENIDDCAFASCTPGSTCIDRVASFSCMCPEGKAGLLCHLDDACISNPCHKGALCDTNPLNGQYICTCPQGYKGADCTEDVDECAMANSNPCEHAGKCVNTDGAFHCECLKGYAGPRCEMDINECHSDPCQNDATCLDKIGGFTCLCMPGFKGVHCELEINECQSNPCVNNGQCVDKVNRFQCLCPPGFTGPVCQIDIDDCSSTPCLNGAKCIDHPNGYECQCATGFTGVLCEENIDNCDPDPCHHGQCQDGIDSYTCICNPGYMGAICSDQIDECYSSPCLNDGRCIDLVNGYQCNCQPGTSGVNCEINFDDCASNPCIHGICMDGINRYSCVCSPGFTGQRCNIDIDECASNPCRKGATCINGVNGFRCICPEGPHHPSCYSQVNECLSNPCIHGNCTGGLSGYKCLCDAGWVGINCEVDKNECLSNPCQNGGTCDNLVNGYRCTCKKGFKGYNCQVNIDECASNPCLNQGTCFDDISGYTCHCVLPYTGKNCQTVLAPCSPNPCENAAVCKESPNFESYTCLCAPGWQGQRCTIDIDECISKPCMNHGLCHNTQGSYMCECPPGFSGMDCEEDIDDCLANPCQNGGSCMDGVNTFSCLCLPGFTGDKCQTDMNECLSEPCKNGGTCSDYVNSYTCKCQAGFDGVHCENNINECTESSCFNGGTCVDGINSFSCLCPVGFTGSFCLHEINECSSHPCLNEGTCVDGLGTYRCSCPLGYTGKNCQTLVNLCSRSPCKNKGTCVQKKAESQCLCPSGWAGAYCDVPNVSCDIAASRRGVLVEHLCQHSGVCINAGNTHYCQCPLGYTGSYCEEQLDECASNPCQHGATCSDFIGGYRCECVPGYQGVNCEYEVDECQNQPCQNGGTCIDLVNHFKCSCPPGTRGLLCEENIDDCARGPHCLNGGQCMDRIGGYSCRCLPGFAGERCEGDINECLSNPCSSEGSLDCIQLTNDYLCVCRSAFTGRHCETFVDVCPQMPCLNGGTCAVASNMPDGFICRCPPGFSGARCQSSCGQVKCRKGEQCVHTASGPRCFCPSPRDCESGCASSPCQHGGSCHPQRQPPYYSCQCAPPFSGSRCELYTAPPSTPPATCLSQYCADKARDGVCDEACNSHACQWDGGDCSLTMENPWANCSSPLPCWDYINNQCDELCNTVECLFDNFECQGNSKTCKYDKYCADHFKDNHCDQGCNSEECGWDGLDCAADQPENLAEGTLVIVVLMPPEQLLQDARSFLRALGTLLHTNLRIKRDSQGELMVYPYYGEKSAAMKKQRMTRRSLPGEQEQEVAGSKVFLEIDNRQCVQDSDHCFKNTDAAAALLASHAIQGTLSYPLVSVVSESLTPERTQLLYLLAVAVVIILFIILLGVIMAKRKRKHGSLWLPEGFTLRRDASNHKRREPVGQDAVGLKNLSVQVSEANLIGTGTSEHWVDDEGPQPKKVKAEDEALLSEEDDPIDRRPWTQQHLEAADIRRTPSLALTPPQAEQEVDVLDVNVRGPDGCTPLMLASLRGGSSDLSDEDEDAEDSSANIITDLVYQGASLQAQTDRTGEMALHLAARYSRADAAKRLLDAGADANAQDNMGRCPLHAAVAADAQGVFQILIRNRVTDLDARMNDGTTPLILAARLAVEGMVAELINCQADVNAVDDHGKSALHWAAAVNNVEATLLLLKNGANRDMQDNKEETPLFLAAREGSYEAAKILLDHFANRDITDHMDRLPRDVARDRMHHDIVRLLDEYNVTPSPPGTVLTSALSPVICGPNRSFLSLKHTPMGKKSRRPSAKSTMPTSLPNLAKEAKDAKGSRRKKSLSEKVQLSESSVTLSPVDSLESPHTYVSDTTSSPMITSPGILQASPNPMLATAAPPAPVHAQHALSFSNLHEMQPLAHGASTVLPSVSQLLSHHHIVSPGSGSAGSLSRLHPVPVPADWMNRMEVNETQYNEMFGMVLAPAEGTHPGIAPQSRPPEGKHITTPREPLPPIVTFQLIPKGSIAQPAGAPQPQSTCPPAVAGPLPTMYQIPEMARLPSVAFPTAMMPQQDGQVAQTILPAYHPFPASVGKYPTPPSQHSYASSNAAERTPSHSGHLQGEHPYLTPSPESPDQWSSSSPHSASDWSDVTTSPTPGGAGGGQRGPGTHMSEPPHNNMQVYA
Neurogenic locus notch homolog protein 3 (Homo sapiens), sequence (Q9UM47 whole entry, looked up): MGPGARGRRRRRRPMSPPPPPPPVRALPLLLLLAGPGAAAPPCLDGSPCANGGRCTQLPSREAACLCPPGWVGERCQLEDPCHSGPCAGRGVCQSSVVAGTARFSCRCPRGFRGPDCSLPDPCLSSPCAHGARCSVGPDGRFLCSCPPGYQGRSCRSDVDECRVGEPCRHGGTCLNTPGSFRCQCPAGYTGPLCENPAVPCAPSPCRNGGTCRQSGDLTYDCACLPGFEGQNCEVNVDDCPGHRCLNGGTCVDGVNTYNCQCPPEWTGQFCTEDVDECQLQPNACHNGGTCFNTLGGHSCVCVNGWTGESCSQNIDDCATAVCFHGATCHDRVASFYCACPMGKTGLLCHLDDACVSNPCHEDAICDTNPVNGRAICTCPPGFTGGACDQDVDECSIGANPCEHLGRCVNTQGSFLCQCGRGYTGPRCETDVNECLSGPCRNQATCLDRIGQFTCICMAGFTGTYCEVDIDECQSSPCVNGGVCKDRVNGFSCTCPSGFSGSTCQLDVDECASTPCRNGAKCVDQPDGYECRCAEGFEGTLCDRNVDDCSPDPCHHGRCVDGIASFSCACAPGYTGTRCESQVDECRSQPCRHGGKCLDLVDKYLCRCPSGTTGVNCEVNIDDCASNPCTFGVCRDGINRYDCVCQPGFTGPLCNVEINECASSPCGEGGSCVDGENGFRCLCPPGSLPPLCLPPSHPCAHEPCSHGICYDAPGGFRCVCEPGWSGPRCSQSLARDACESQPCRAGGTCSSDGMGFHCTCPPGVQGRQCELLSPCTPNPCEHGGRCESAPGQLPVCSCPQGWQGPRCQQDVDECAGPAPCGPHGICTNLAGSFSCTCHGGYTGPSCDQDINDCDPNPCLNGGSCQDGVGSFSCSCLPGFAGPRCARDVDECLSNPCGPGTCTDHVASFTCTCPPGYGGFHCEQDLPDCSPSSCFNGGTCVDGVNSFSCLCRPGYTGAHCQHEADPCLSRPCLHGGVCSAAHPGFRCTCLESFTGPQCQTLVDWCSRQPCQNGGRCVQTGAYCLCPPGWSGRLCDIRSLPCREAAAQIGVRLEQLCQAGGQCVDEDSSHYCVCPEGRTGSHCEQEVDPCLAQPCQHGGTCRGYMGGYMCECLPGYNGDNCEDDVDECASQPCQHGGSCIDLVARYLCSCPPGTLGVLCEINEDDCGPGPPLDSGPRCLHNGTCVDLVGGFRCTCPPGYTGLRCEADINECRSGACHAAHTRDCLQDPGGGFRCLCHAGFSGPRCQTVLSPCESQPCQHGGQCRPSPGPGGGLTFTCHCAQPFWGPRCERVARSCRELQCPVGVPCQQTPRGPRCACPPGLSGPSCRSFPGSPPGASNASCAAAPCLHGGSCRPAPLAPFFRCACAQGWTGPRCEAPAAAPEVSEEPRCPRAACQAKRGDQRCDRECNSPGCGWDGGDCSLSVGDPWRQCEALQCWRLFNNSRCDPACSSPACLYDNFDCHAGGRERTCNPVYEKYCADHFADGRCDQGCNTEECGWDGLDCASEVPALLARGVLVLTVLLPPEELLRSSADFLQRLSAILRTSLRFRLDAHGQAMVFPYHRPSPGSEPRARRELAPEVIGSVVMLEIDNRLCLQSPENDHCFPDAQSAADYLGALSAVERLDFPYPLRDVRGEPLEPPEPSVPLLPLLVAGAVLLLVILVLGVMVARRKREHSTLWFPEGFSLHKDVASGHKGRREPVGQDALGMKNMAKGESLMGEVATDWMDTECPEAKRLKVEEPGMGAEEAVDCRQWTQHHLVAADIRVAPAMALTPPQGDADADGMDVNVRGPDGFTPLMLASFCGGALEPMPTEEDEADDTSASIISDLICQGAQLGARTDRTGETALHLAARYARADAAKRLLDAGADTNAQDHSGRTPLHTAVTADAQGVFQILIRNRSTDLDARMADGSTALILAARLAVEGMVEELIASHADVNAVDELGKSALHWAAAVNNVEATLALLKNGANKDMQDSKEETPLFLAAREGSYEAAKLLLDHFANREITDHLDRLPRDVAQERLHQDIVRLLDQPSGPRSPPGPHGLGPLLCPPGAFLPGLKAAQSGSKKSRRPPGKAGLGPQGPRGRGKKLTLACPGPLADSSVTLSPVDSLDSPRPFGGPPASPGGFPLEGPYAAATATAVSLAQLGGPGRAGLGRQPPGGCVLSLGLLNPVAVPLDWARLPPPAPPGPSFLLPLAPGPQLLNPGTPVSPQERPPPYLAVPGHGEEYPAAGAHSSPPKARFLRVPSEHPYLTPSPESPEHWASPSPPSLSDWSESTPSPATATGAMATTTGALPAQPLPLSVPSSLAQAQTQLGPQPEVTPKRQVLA

With `CCc1cc2c(nc1CC)CCN(CCC(C)=NOCC[C@@H]1C=C[C@H](OC(C)=O)[C@@H](COC(C)=O)O1)C2`, the composite z-score in experiment [1] is 0.325; in experiment [2] it was 1.66; in experiment [3], -0.103; in experiment [4] it was -0.213; in [5], -0.0544; in experiment [6], -0.0974. Further, the composite z-score was found to be 0.545 in experiment [7]; 0.851 in experiment [9]; 0.0722 in [10]; 1.54 in experiment [11]; 0.796 in [15]; 0.251 in [17]. Besides, the composite z-score in experiment [18] was determined as 1.21; in experiment [19], 0.546; in experiment [20], 0.0579. Also, the z-score was 0.485 (inactive) in experiment [8]; -0.391 (inactive) in [12]; 0.591 (inactive) in experiment [13]; 0.521 (inactive) in experiment [14]; 0.956 (inactive) in experiment [16].
In the case of `CC(=O)OC[C@H]1O[C@@H](ON=C(C)CCC(=O)OC[C@H]2O[C@H](C#Cc3ccccc3)C=C[C@@H]2Oc2ccc(C)cc2)[C@H](OC(C)=O)[C@@H](OC(C)=O)[C@@H]1OC(C)=O`, the composite z-score is -0.65 in experiment [1]; 0.745 in experiment [2]; 0.0309 in experiment [3]; 1.12 in experiment [4]; 0.951 in experiment [5]; 0.51 in [6]. The composite z-score in experiment [7] was 0.938; in experiment [9] it was 0.31; in experiment [10] it was -0.0994; in [11], 1.54; in experiment [15] it was 2.3; in [17], -0.122. The composite z-score in experiment [18] is 1.36; in experiment [19] it was 0.936; in experiment [20] it was -0.0455. Further, the z-score in experiment [8] is 0.66 (inactive); in experiment [12] it was 0.82 (inactive); in experiment [13], 0.882 (inactive); in experiment [14] it was -0.211 (inactive); in experiment [16] it was 0.142 (inactive).
In the case of `CCCNC(=O)OC[C@H]1O[C@H](CCON=C[C@@H](C)[C@H](OCc2ccccc2)C(C)C)C=C[C@@H]1Oc1ccc(OC)cc1`, the composite z-score in experiment [1] was -0.273; in [2], 0.729; in experiment [3], -0.161; in [4], 0.416; in experiment [5] it was -0.566; in [6], -0.645. The composite z-score in [7] was -0.814; in experiment [9] it was -0.307; in experiment [10], -0.0346; in [11] it was -0.295; in [15], -0.605; in experiment [17], -0.0753. Moreover, the composite z-score in experiment [18] is -0.0593; in experiment [19] it was -0.942; in [20] it was -0.141. Besides, the z-score in experiment [8] is -0.748 (inactive); in experiment [12], -2.24 (inactive); in experiment [13], -1.52 (inactive); in [14], -0.25 (inactive); in experiment [16], -1.13 (inactive).
For `CC(C)(C)N1C(=O)[C@H]2[C@H]3[C@H](O)[C@H](O)CC(=NNC(=O)OCc4ccccc4)[C@@H]3CC[C@H]2C1=O`, the composite z-score in experiment [1] is -0.387; in experiment [2] it was 0.376; in experiment [3] it was -0.136; in [4], 0.64; in experiment [5] it was 0.447; in [6] it was -0.0123. Also, the composite z-score in experiment [7] was 0.254; in experiment [9] it was 0.278; in [10], -0.161; in experiment [11], 0.561; in experiment [15], 0.883; in experiment [17], -0.0824. The composite z-score in [18] came out at 0.457; in experiment [19], 0.586; in [20], 0.172. Besides, the z-score in [8] is 0.674 (inactive); in experiment [12] it was -0.668 (inactive); in [13], 0.588 (inactive); in [14] it was 9.42 (active); in [16], 0.45 (inactive).
Consider `CCOC(=O)CCN1C(=O)[C@H]2[C@H]3[C@H](O)[C@H](O)CC(=O)[C@@H]3CC[C@H]2C1=O`, for which the composite z-score in [1] is -0.577; in experiment [2], 0.125; in experiment [3], -0.16; in experiment [4], 0.832; in experiment [5], 0.916; in experiment [6], 0.102. Further, the composite z-score in experiment [7] was 0.482; in experiment [9], 0.658; in experiment [10], -0.27; in experiment [11], 0.58; in experiment [15], 0.846; in experiment [17], -0.198. The composite z-score in [18] amounted to 0.589; in experiment [19] it was 0.738; in [20], 0.0004. In addition, the z-score in experiment [8] is -0.407 (inactive); in experiment [12] it was -0.0366 (inactive); in [13], -0.267 (inactive); in experiment [14], -0.0766 (inactive); in experiment [16], -0.353 (inactive).
